A short description of test [1]: A CellTox Green Cytotoxicity Assay to monitor cytotoxicity in HEK293 cells - 40 hour (AID 1224871). Also: nearly all actives have a fitted effect of over 45% in size. In outline:
(§1)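 Cells (HEK293, 600/well) and dye reagent are dispensed together. After 5 h at 37 C, 23 nL compound is pinned in. Plates stay at 37 C for 40 h with fluorescence read at 0h, 8h, 16h, 24h, 32h and 40h.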

Test [2] is described as follows: qHTS RealTime-Glo MT Cell Viability Assay in HepG2 cells - 8 hour (AID 1224873). Also: nearly all actives have a fitted effect of over 55% in size. In outline:
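Real-time viability: cells seeded at 600 per well together with NanoLuc and cell-permeant prosubstrate, compounds added after 5 h incubation. Luminescence tracked at 0, 8, 16, 24, 32 and 40 h of exposure.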
For orientation: In qHTS, concentration-response curves come from the screen itself.

Test [3] in a line: qHTS RealTime-Glo MT Cell Viability Assay in HEK293 cells - 40 hour (AID 1224874). Also: nearly all actives have a fitted effect of over 50% in size. To be noted: RealTime-Glo luminescence; max response: stronger effect = lower value. In outline:
(§2)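 Real-time viability in HEK293: signal arises when living cells convert a prosubstrate for NanoLuc in the medium, so luminescence tracks viable cell number. Compound (23 nL, DMSO) added 5 h post-seeding; kinetic reads at 0–40 h, 37 C.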

A short description of test [4]: A CellTox Green Cytotoxicity Assay to monitor cytotoxicity in HEK293 cells - 24 hour (AID 1224875). Also: nearly all actives have a fitted effect of over 45% in size. A digest of the protocol: as §1
A short description of test [5]: A CellTox Green Cytotoxicity Assay to monitor cytotoxicity in HepG2 cells - 16 hour (AID 1224876). Also: nearly all actives have a fitted effect of over 45% in size. In outline:
(§3)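 Cells and non-lytic dye reagent are dispensed together (600 HepG2 cells/well) and incubated 5 h before DMSO compound transfer. Kinetic fluorescence is then recorded in the same wells during 40 h at 37 C.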

Test [6] is described as follows: qHTS RealTime-Glo MT Cell Viability Assay in HepG2 cells - 32 hour (AID 1224877). Also: nearly all actives have a fitted effect of over 55% in size. A digest of the protocol:
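HepG2 cells (600/well) were dispensed with RealTime-Glo reagents, incubated 5 h at 37 °C, then treated with compounds in DMSO for up to 40 h. Nonlytic NanoLuc luminescence reflecting viable cells was read at each stated time point.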

A short description of test [7]: A CellTox Green Cytotoxicity Assay to monitor cytotoxicity in HepG2 cells - 24 hour (AID 1224878). Also: nearly all actives have a fitted effect of over 45% in size. In outline: as §3
Test [8] is described as follows: A CellTox Green Cytotoxicity Assay to monitor cytotoxicity in HepG2 cells - 40 hour (AID 1224879). Also: nearly all actives have a fitted effect of over 40% in size. In outline:
as §3

Test [9] in a line: qHTS RealTime-Glo MT Cell Viability Assay in HEK293 cells - 0 hour (AID 1224880). Also: nearly all actives have a fitted effect of over 45% in size. In outline: as §2
Test [10] in a line: qHTS RealTime-Glo MT Cell Viability Assay in HEK293 cells - 16 hour (AID 1224872). Also: nearly all actives have a fitted effect of over 50% in size. In outline: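 HEK293 cells seeded with NanoLuc/prosubstrate reagent, rested 5 h at 37 C, then dosed and kept at 37 C up to 40 h. Nonlytic real-time luminescence from viable cells read at 0, 8, 16, 24, 32 and 40 h.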

Records with an inconclusive call do not appear. A number with no mark means an inactive call. Activity calls are given as the source filed them. Calls follow the shape of the dose curve; as a rule, active = well fitted curve in the direction sought with a large enough effect in the repeat runs; inconclusive = weak or mixed curves; inactive = no such curve, though single readings can be large; an effect the other way counts as inactive or inconclusive.
% is scaled to controls: 0 for no effect and ±100 for the full control effect; potency is read from the fitted curve at half-maximal effect.

Consider `N#C[C@@H]1C[C@@H]2C[C@@H]2N1C(=O)[C@@H](N)C12CC3CC(CC(O)(C3)C1)C2`, for which the Potency entry in test [1], in test [2], in test [4], in [5], in [6] and in [7] was “inactive” each time. The Potency entry in [8] and in test [9] was “inactive” throughout. Also, in test [3], the max response was 10.4%.

As to `CCC(C)(C)C1CCC(O)CC1` (stereo not drawn), the Potency entry in test [1], in [2], in [4], in [6] and in test [9] was “inactive” throughout. The max response in test [3] is 3.32%.

As for `CN(C)C(=O)Nc1ccc(Oc2ccc(Cl)cc2)cc1`, the Potency entry in [1], in [2], in test [4], in test [5], in [6] and in test [9] was “inactive” each time. For the same molecule, in test [3], the Potency is 34.7 µM (active).

In the case of `CCC(C(=O)OCCOCCN(CC)CC)c1ccccc1` (stereo not drawn), the Potency result in test [1], in [2], in test [4], in test [5], in [6] and in test [8] was “inactive” each time. The Potency result in test [9] was “inactive”. In addition, the max response in test [3] was 4.17%.

As for `C[N+](C)(C)CCOC(N)=O`, the Potency result in test [1], in test [2], in test [4], in test [5], in test [6] and in [7] was “inactive” in each case. The Potency result in test [8] and in [9] was “inactive” each time. The max response in test [3] is 0.438%.

`CC(=O)Nc1ccc(N)cc1`: the Potency result in test [1], in test [2], in test [4], in test [5], in test [6] and in [7] was “inactive” in each case. Moreover, the Potency result in [8] and in [9] was “inactive” throughout. The max response in test [3] is 4.7%.

For the molecule `CCOC(=O)C(C)Oc1ccc(Oc2nc3ccc(Cl)cc3o2)cc1` (stereo not drawn), the Potency result in test [1], in [4], in [5], in test [7] and in test [9] was “inactive” throughout. In test [2], the Potency was 15.5 µM (active).

In the case of `CC(C)CCCCCOC(=O)CCCCC(=O)OCCCCCC(C)C`, the Potency result in [1], in test [4], in [5], in test [6], in test [7] and in test [9] was “inactive” throughout. In addition, in [3], the max response was 3.71%.

Regarding `CC(C)C(OC(=O)c1ccccc1)C(C)(C)COC(=O)c1ccccc1` (stereo not drawn), the Potency result in [1], in [2], in [4], in test [5], in test [6] and in test [7] was “inactive” throughout. Moreover, the Potency entry in test [8] and in [9] was “inactive” each time.

Regarding `CO[C@@]12[C@H](COC(N)=O)C3=C(C(=O)C(C)=C(N)C3=O)N1C[C@@H]1N[C@@H]12`, the Potency entry in test [1], in test [4] and in test [9] was “inactive” each time. The Potency is 1.34 µM (active) in test [2], 0.674 µM (active) in [3], 5.35 µM (active) in [6] and 6.74 µM (active) in test [8].

With `ON(Cc1ccccc1)Cc1ccccc1`, the Potency result in test [1], in test [2], in test [4], in [5], in test [6] and in test [9] was “inactive” in each case. In test [3], the max response is 4.01%.

Regarding `CC1CC(=O)NN=C1c1ccc(NCC(C)(C)NCC(O)COc2cc(Cl)ccc2C#N)cc1` (stereo not drawn), the Potency entry in [1], in test [2], in test [4], in [5], in test [6] and in [8] was “inactive” in each case. In addition, the Potency entry in [9] was “inactive”.

Turning to `CCOC(=O)CC(=O)C(=O)OCC`, the Potency result in [2], in [4], in test [5], in test [6] and in test [7] was “inactive” throughout. In test [3], the Potency is 43.6 µM (active).

As to `CN(C)CCOC1=Cc2ccccc2Sc2ccc(Cl)cc21`, the Potency entry in [2] and in test [4] was “inactive” in each case. Besides, the max response in test [3] was -22.7%. Also, the Potency is 21.3 µM (active) in test [6], 23.9 µM (active) in test [7] and 23.9 µM (active) in test [8].

For `CCOC(=O)N1CCC(n2c(=O)[nH]c3cc(Cl)ccc32)CC1`, the Potency entry in test [1], in test [4], in [5], in test [6] and in test [9] was “inactive” throughout.

Take `O=C(c1ccc(O)cc1)c1ccc(Cl)cc1`: the Potency in test [10] and in test [3] was 25.1 µM (active) each time. The Potency entry in [5], in test [6], in [7], in test [8] and in test [9] was “inactive” each time.

On to `CC(=O)OCC(=O)[C@H]1CC[C@H]2[C@@H]3CCC4=CC(=O)CC[C@]4(C)[C@H]3CC[C@]12C`, for which the Potency result in [2], in test [4], in test [5], in [6], in test [7] and in test [8] was “inactive” each time. The Potency in test [9] is 9.52 µM (active).

`O=[N+]([O-])c1cccc(S(=O)(=O)NCCNS(=O)(=O)c2cccc([N+](=O)[O-])c2)c1`: the Potency entry in [10], in [2], in test [4], in test [5], in [6] and in test [7] was “inactive” in each case. In test [9], the Potency entry was “inactive”. Also, the max response in test [3] was -6.21%.

For the molecule `CC1=CC(O)CC(C)(C)C1` (stereo not drawn), the Potency result in [10], in test [2], in test [4], in test [5], in [6] and in test [7] was “inactive” each time. Moreover, the Potency result in [8] and in [9] was “inactive” each time. Further, in [3], the max response was 8.3%.

With `CSc1ccc(Oc2ccc(S(N)(=O)=O)cc2CN(C)C)cc1C`, the Potency entry in test [1], in [4] and in test [6] was “inactive” each time. Besides, in test [3], the Potency is 38.9 µM (active).

On to `CC(Cl)C(Cl)Cl` (stereo not drawn), for which the Potency result in test [10], in [2], in test [5], in test [6], in test [7] and in test [8] was “inactive” in each case. The max response in test [3] is -7.3%. Moreover, the Potency in test [4] was 42.9 µM (active).

Regarding `CC(COc1ccc(C(C)(C)C)cc1)OS(=O)OCCCl` (stereo not drawn), the Potency entry in test [1], in test [4], in test [5], in [6] and in test [9] was “inactive” in each case. Further, the Potency in test [3] was 0.391 µM (active).

For the molecule `CCCCC1C(=O)N(c2ccccc2)N(c2ccc(O)cc2)C1=O` (stereo not drawn), the Potency entry in [2] and in test [9] was “inactive” in each case. Moreover, the Potency in [6] is 16.9 µM (active); in [8], 10.7 µM (active).

Regarding `O=C1NCCN1`, the Potency result in test [10], in [2], in test [5], in [6], in [7] and in test [8] was “inactive” throughout. Moreover, the Potency entry in [9] was “inactive”. Further, in test [3], the max response was 4.04%.

For `CNCCCC1c2ccccc2C=Cc2ccccc21`, the Potency result in [2] is “inactive”. Further, the Potency in test [3], in [5], in test [6], in test [7] and in test [8] was 23.9 µM (active) throughout.

On to `O=C(Nc1ccc([N+](=O)[O-])cc1)Nc1ccc([N+](=O)[O-])cc1`, for which the Potency in [1] is 13.4 µM (active); in test [3], 7.56 µM (active); in [8], 23.9 µM (active). The Potency entry in test [4] and in test [5] was “inactive” throughout.

As for `CC1=C(C=O)C(C)(C)CCC1`, the Potency result in test [2], in test [5], in [6] and in [7] was “inactive” each time.

Source of the values: PubChem BioAssay (Tox21).
